Laboratory results as given in ChEMBL document CHEMBL3988442, “University of Dundee, Small-Polar-MMV Screening Library” (2021).
Among all 85,000 compounds or so, about 440 (0.52%) showed an effect of 50% or more. The sample as a whole holds a higher share of strong results than the screen did.

Experiment: In vitro enzyme assay to detect hydrolysis of chlorophenol red-beta-D-[…] directly proportional to the number of Toxoplasma stably expressing beta-galactosidase
Assay type: functional, organism-based, Toxoplasma gondii
Design: scale not given: in the data most compounds retested in dose-response had high values

## C1CC(NC2COC2)CCO1
50 µM
  Percent Effect: 12.23%

## Cc1nc(C)c(CN2CC3(CCNCC3)OC2=O)s1
50 µM
  Percent Effect: -5.089%

## CN1CCCN(C(=O)COc2ccccc2)CC1
50 µM
  Percent Effect: -9.111%

## NCCc1ccsc1
50 µM
  Percent Effect: 4.76%

## CN1CCCN(C(=O)COc2ccc(C#N)cc2)CC1
50 µM
  Percent Effect: 10.92%

## Cc1cnc(N2CCNCC2)s1
50 µM
  Percent Effect: 5.738%

## NC1CCN(CC(F)F)C1 (stereo not given)
50 µM
  Percent Effect: -7.731%

## O=C1C[C@H]2CC[C@@H](CN1)N2C1CSCCSC1
10 µM
  Percent Effect: -1.323%

## c1cc2sccc2c(N2CCNCC2)n1
50 µM
  Percent Effect: 13.67%

## OCC1CCC2(CCCC2)CN1 (stereo not given)
50 µM
  Percent Effect: 23.34%

## O=C1NC[C@H]2NCCC[C@@H]12
50 µM
  Percent Effect: -10.77%

## CC(C)N1CCN(Cc2nnnn2C2CC2)CC1
50 µM
  Percent Effect: -4.596%

## Cc1ncc(C(=O)N2C[C@@H]3CCCN[C@@H]3C2)cn1
50 µM
  Percent Effect: -7.245%

## Cc1cc(C(=O)N2CC[C@H]3CC[C@@H](C2)N3)nc(C)n1
50 µM
  Percent Effect: 2.124%

## CC(=O)N1N=C(c2cccnc2)CC1c1ccco1 (stereo not given)
50 µM
  Percent Effect: 88.79%

## CCC(C)Cn1nc(COC)oc1=O (stereo not given)
50 µM
  Percent Effect: 3.972%

## CC(C)(C)OC(=O)NC1CC2(CNC2)C1
50 µM
  Percent Effect: -10.31%

## COc1ccc(Cl)c(N2CCNCC2)c1
50 µM
  Percent Effect: 12.14%

## CCC(O)CN1CCN(C(=O)Cc2cc(C)ccc2OC)CC1 (stereo not given)
10 µM
  Percent Effect: 16.53%

## COc1ccc(CCN)c(Cl)c1
50 µM
  Percent Effect: 6.537%

## NCC1CCN(CC(F)F)CC1
50 µM
  Percent Effect: 1.969%

## COc1ccc(C)cc1CC(=O)N1CCN(C)CC1
50 µM
  Percent Effect: 93.86%

## Cc1noc(C)c1CC(=O)N1CCN(C(C)(C)C)CC1
50 µM
  Percent Effect: 6.08%

## COc1ccc(C)cc1CC(=O)N1CCN(CC(C)O)CC1 (stereo not given)
10 µM
  Percent Effect: -5.451%

## O=C(C[C@@H]1COC[C@H]2CN(Cc3ccncc3)C[C@@H]12)N1CCCC1
10 µM
  Percent Effect: 95.78%

## Clc1cnccc1CN1CCC2(CCOC2)C1 (stereo not given)
50 µM
  Percent Effect: 3.263%

## CN1CCN2C(=O)N(C3CCCCC3)C[C@H]2C1
10 µM
  Percent Effect: -2.107%

## Cc1ccc(C(=O)N2C[C@@H]3OCCN(C)[C@@H]3C2)cn1.O=C(O)C(F)(F)F
10 µM
  Percent Effect: 3.64%

## Fc1cnc(N2CCC3(CC2)CN(Cc2cccs2)CCO3)nc1.O=C(O)C(F)(F)F.O=C(O)C(F)(F)F
10 µM
  Percent Effect: 21.36%

## Cc1ccc([C@@H](O)CN)cc1
50 µM
  Percent Effect: -14.41%

## NCCC1COc2ccccc2O1 (stereo not given)
50 µM
  Percent Effect: 1.961%

## COc1ccc(CN2CC[C@@]3(O)CCCC[C@H]3C2)cn1
50 µM
  Percent Effect: -5.926%

## CO[C@@H]1CCN(Cc2ccccn2)[C@@H]2CN(Cc3ccco3)C[C@@H]21.O=C(O)C(F)(F)F.O=C(O)C(F)(F)F.O=C(O)C(F)(F)F
10 µM
  Percent Effect: 93.58%

## Cc1cc(C(=O)N2C[C@@H]3CCCN[C@@H]3C2)cc(C)n1
50 µM
  Percent Effect: -13.26%

## CCCN1CCN(Cc2nccn2C)CC1
50 µM
  Percent Effect: 5.907%

## NCCc1ccc(F)cn1
50 µM
  Percent Effect: 2.533%

## Cc1ncc(C(=O)N2C[C@@H]3CCCN[C@@H]3C2)c(C)n1
50 µM
  Percent Effect: 63.53%

## CNC1CCNC1=O (stereo not given)
50 µM
  Percent Effect: 22.45%

## CC1CN(C)CCC1=O (stereo not given)
50 µM
  Percent Effect: 95.15%

## NCCCN1CCN(c2ccccc2)CC1
50 µM
  Percent Effect: 0.9017%

## CC1CN(C)CCN1Cc1nc(N)nc(N(C)C)n1 (stereo not given)
50 µM
  Percent Effect: 17%

## NCCc1cc(C(F)(F)F)ccn1
50 µM
  Percent Effect: 99.23%

## COCCN1CCC2(COCc3cnc(N4CCOCC4)nc32)C1.O=C(O)C(F)(F)F (stereo not given)
10 µM
  Percent Effect: -0.4992%

## CCOC[C@@H]1CCC[C@@]12CN(Cc1cccnc1)CCO2
10 µM
  Percent Effect: -14.2%

## COCCN1C(=O)CC[C@@H]2[C@@H]1CCN2Cc1c(C)noc1C.O=C(O)C(F)(F)F
10 µM
  Percent Effect: 17.34%

## CC(c1nc(C(C)(C)C)no1)N1CCN(C)CC1 (stereo not given)
50 µM
  Percent Effect: 8.823%

## COc1cccc(C(C)N2CCNCC2)c1 (stereo not given)
50 µM
  Percent Effect: -0.2947%

## O=C(C[C@H]1[C@H]2CN(Cc3ccncc3)C[C@@H]12)N1CCCC1.O=C(O)C(F)(F)F.O=C(O)C(F)(F)F
10 µM
  Percent Effect: -5.891%

## c1nc(N2CCOCC2)nc2c1COCC21CCN(CC2CC2)C1 (stereo not given)
10 µM
  Percent Effect: 63.85%

## COC[C@H]1CCC[C@]12CN(Cc1cccc(C)n1)CCO2
10 µM
  Percent Effect: 72.48%

## CN(CC(N)=O)C1Cc2ccccc2C1
50 µM
  Percent Effect: -5.488%

## COCCNC(=O)[C@H]1C[C@@H]2CCN(Cc3ccncc3)C[C@H]2O1.O=C(O)C(F)(F)F.O=C(O)C(F)(F)F
10 µM
  Percent Effect: 3.499%

## NCCC1CSc2ccccc2O1 (stereo not given)
50 µM
  Percent Effect: 65.01%

## COCCN1CCN(c2ccc(OC)cc2)CC1
50 µM
  Percent Effect: -4.401%

## CCc1cnc(N2CCNCC2)s1
50 µM
  Percent Effect: 54.04%

## Cn1c(CCN2CCN(c3ccc(O)cc3)CC2)nc2ccccc21
10 µM
  Percent Effect: 79.1%

## CNC(CCO)Cc1ccccc1 (stereo not given)
50 µM
  Percent Effect: -16.85%

## Cc1cc(C2CCCN2)on1 (stereo not given)
50 µM
  Percent Effect: -7.97%

## CC[C@@H]1N(Cc2ccncc2)CCC[C@]12CCC(=O)N2C.O=C(O)C(F)(F)F.O=C(O)C(F)(F)F
10 µM
  Percent Effect: -4.695%

## Cn1cc(CCN)nn1
50 µM
  Percent Effect: 26.5%

## O=C(C[C@@H]1COC[C@H]2CN(Cc3cccnc3)C[C@@H]12)N1CCCC1.O=C(O)C(F)(F)F.O=C(O)C(F)(F)F
10 µM
  Percent Effect: -13.82%

## CN(C)c1ncc2c(n1)C1(CCN(CC3CC3)C1)COC2.O=C(O)C(F)(F)F (stereo not given)
10 µM
  Percent Effect: -3.49%

## NCCc1ccc(Cl)s1
50 µM
  Percent Effect: 19.11%

## COc1cccc(N2CCNCC2C)c1 (stereo not given)
50 µM
  Percent Effect: 93.04%

## CN1CCCN(C(=O)COc2ccc(Br)cc2)CC1
50 µM
  Percent Effect: 68.33%

## NC1CCCCNC1=O (stereo not given)
50 µM
  Percent Effect: 97.52%

## C[S+](C)[c-]1c(=O)[nH]c(=O)n(CCc2ccc(F)cc2)c1=O
10 µM
  Percent Effect: 11.54%

## Cl.O=C1N(Cc2ccc(Cl)cc2)CCC12CCCNC2 (stereo not given)
10 µM
  Percent Effect: -3.809%

## COC[C@@H]1CCC[C@]12CN(Cc1cccc(C)n1)CCO2.O=C(O)C(F)(F)F.O=C(O)C(F)(F)F
10 µM
  Percent Effect: -5.738%

## CCN1CCN(Cc2nnnn2C2CC2)CC1
50 µM
  Percent Effect: 99.81%

## CC(C)N1CCN(Cc2ccc(N)nc2)CC1
50 µM
  Percent Effect: -5.951%

## CC(C)CC(=O)NC1CC2(CCN(CCF)CC2)Oc2ccccc21.O=C(O)C(F)(F)F (stereo not given)
10 µM
  Percent Effect: -26.74%

## CN1CCN(c2cccc(C#N)n2)CC1
50 µM
  Percent Effect: 4.938%

## CO[C@H]1CCN(Cc2ccccn2)[C@@H]2CN(Cc3ccco3)C[C@H]12.O=C(O)C(F)(F)F.O=C(O)C(F)(F)F.O=C(O)C(F)(F)F
10 µM
  Percent Effect: -1.554%

## Fc1cnc(N2CCCC3(CCN(Cc4cccs4)C3)C2)nc1.O=C(O)C(F)(F)F.O=C(O)C(F)(F)F (stereo not given)
10 µM
  Percent Effect: -7.824%

## O=C(O)C(F)(F)F.O=C(O)[C@]12CCCN(C3CCOC3)C[C@H]1CN(c1ncccn1)C2 (stereo not given in full)
10 µM
  Percent Effect: 3.821%

## O=C(N[C@H]1COC[C@@H]1N1CCCC1)c1c[nH]nc1C1CCCCC1
10 µM
  Percent Effect: 7.68%

## Cc1nc(C(=O)N[C@H]2COC[C@@H]2N2CCCCC2)cs1
10 µM
  Percent Effect: 24.19%

## CO[C@H]1CCN(c2ncc(F)cn2)[C@@H]2CN(Cc3ccco3)C[C@H]12.O=C(O)C(F)(F)F.O=C(O)C(F)(F)F
10 µM
  Percent Effect: 10.96%

## O=C(N[C@H]1COC[C@@H]1N1CCCCC1)c1cnc[nH]1
50 µM
  Percent Effect: 53.1%

## N[C@H]1[C@@H]2CC[C@H]1CN(CCn1cc(Cl)cn1)C2
50 µM
  Percent Effect: 17.19%

## O=C1CC(c2cccnc2)=NCCN1
50 µM
  Percent Effect: 42.08%

## NC1CCN(CC(F)F)CC1
50 µM
  Percent Effect: 56.61%

## CCc1nsc(N2CCNCC2)n1
50 µM
  Percent Effect: 12.31%

## CC1CNCCN1c1cccc2cnccc12 (stereo not given)
50 µM
  Percent Effect: 3.081%

## CN1CCN(c2ncnc3ccsc23)CC1
50 µM
  Percent Effect: -1.262%

## Cc1nc(CO[C@H]2CN(Cc3ccccn3)[C@@H]3CCCO[C@H]23)cs1.O=C(O)C(F)(F)F.O=C(O)C(F)(F)F
10 µM
  Percent Effect: 12.48%

## c1nc(N2CCNCC2)c2sccc2n1
50 µM
  Percent Effect: 52.15%

## NCCc1ccc(C(F)(F)F)cn1
50 µM
  Percent Effect: -0.7951%

## CN[C@@H]1CCO[C@H]1c1cccnc1
50 µM
  Percent Effect: -18.11%

## N#Cc1ccccn1
50 µM
  Percent Effect: -5.392%

## Cc1cc(CNC(C)Cn2cccn2)on1 (stereo not given)
50 µM
  Percent Effect: 9.614%

## CCCn1nnnc1CN1CCN(CC)CC1
50 µM
  Percent Effect: -8.148%

## C[C@@H]1CN(Cc2ccsc2)C[C@]12CCN(Cc1cccnc1)C2=O.O=C(O)C(F)(F)F.O=C(O)C(F)(F)F
10 µM
  Percent Effect: -1.478%

## CC(=O)N1CCC2(CC1)c1ncc(-c3cccnc3)n1CCN2C
10 µM
  Percent Effect: -29.38%
